For 13 compounds, NF-kB reporter, IRF reporter and viability score results are on record in the supplement of paper PMC10646978.

Holding throughout (details): modulator concentration 10 µM
Assay [1] has as its system RAW-Dual (murine macrophage reporter line). Description: NF-kB reporter (SEAP) activity fold change vs agonist alone; higher = enhanced NF-kB activity. The method, boiled down:
(§1)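 RAW-Dual murine macrophage reporter cells were plated at 50 000 per well in 384-well plates, pin-transferred compound to 10 μM final, and pre-incubated for 1 hour at 37 °C before a PRR agonist was added and the cells incubated overnight. NF-κB activity was read from supernatant SEAP with QUANTI-Blue at 620 nm absorbance, and IRF activity from Lucia luciferase with QUANTI-Luc by luminescence. Each signal was expressed as fold change by dividing by the mean agonist-only control on the same plate. Two replicate plates were averaged, with errors obtained by propagation.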

For assay [2] the test system is unchanged. Description: IRF reporter (Lucia luciferase) activity fold change vs agonist alone; higher = enhanced IRF activity. A digest of the protocol: as §1
The test system is the same in assay [3]. Description: viability score (confluency relative to resting cells, overnight) (fraction); higher = more viable, active = viable (0.7 or more). The method, boiled down: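 RAW-Dual macrophages in 384-well plates were treated overnight with compound at 10 μM final. IncuCyte imaging recorded confluency, and IncuCyte software built two confluency masks across every imaged well. The viability score expresses confluency relative to resting cells and was judged against a cutoff, which a compound met only if both masks exceeded 70% of resting cells.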

Setting [4] is: agonist: CpG ODN 1826 0.5 ug/mL.

Each structure is given as a SMILES string. ± gives the standard deviation.

As for `CN(c1ccccc1)c1nnc(C(C)(C)C)c(=O)[nH]1`, the NF-kB reporter in assay [1] (setting [4]) came out at 1.05 ± 0.079; in assay [1] (agonist: LPS 0.1 ug/mL), 0.951 ± 0.076; in assay [1] (agonist: MPLA […]), 1.01 ± 0.048. In addition, the IRF reporter in assay [2] (agonist: 3'3'-cGAMP 10 ug/mL) was 1.03 ± 0.039; in assay [2] (agonist: LPS 0.1 ug/mL), 0.908 ± 0.11; in assay [2] (agonist: MPLA […]) it was 0.863 ± 0.24. The viability score in assay [3] is 0.994 (active).
As to `Cc1cc(C)nc(NC#N)n1`, the results for the NF-kB reporter in assay [1] (setting [4]), in assay [1] (agonist: LPS 0.1 ug/mL) and in assay [1] (agonist: MPLA […]) were 0.919 ± 0.072, 0.966 ± 0.11 and 0.971 ± 0.061, respectively. For the same compound, the IRF reporter in assay [2] (agonist: 3'3'-cGAMP 10 ug/mL) amounted to 0.776 ± 0.1; in assay [2] (agonist: LPS 0.1 ug/mL), 1.02 ± 0.13; in assay [2] (agonist: MPLA […]), 1.18 ± 0.2. Moreover, the viability score in assay [3] is 0.998 (active).
`COCCOC(=O)C1=C(C)NC(C)=C(C(=O)OCC=Cc2ccccc2)C1c1cccc([N+](=O)[O-])c1` (stereo unspecified): the NF-kB reporter in assay [1] (setting [4]) came out at 0.586 ± 0.052; in assay [1] (agonist: LPS 0.1 ug/mL), 0.539 ± 0.074; in assay [1] (agonist: MPLA […]) it was 1.07 ± 0.068. Further, the IRF reporter was determined as 0.548 ± 0.035 in assay [2] (agonist: 3'3'-cGAMP 10 ug/mL), 1.06 ± 0.035 in assay [2] (agonist: LPS 0.1 ug/mL) and 2.1 ± 0.43 in assay [2] (agonist: MPLA […]). Further, in assay [3], the viability score was 0.989 (active).
Take `COc1ccc2c3c([nH]c2c1)C(=O)CCC3`: the NF-kB reporter turned out to be 1.43 ± 0.11 in assay [1] (setting [4]), 0.785 ± 0.066 in assay [1] (agonist: LPS 0.1 ug/mL) and 1.12 ± 0.11 in assay [1] (agonist: MPLA […]). Moreover, the IRF reporter turned out to be 0.732 ± 0.067 in assay [2] (agonist: 3'3'-cGAMP 10 ug/mL), 0.561 ± 0.12 in assay [2] (agonist: LPS 0.1 ug/mL) and 0.464 ± 0.11 in assay [2] (agonist: MPLA […]). In assay [3], the viability score is 0.843 (active).
In the case of `Cc1cc(CNS(=O)(=O)Cc2ccc(C(F)(F)F)cc2)c(C)o1`, the results for the NF-kB reporter in assay [1] (setting [4]), in assay [1] (agonist: LPS 0.1 ug/mL) and in assay [1] (agonist: MPLA […]) were 1.01 ± 0.087, 0.963 ± 0.076 and 0.951 ± 0.044, respectively. Further, the results for the IRF reporter in assay [2] (agonist: 3'3'-cGAMP 10 ug/mL), in assay [2] (agonist: LPS 0.1 ug/mL) and in assay [2] (agonist: MPLA […]) were 1.26 ± 0.068, 1.34 ± 0.083 and 1.37 ± 0.23, respectively. Further, the viability score in assay [3] was 0.383 (inactive).
As to `CSC1CCN(C(=O)Nc2ccc(C)c(C)c2)C1` (stereo unspecified), the NF-kB reporter in assay [1] (setting [4]) is 1.03 ± 0.38; in assay [1] (agonist: LPS 0.1 ug/mL) it was 0.953 ± 0.11; in assay [1] (agonist: MPLA […]) it was 0.985 ± 0.063. Further, the IRF reporter in assay [2] (agonist: 3'3'-cGAMP 10 ug/mL) is 0.906 ± 0.038; in assay [2] (agonist: LPS 0.1 ug/mL), 0.954 ± 0.17; in assay [2] (agonist: MPLA […]) it was 1.09 ± 0.11. The viability score in assay [3] was 0.999 (active).
As to `CSc1ccc(C(=O)O)s1`, the NF-kB reporter in assay [1] (setting [4]) was 1.02 ± 0.13; in assay [1] (agonist: LPS 0.1 ug/mL), 1.08 ± 0.09; in assay [1] (agonist: MPLA […]), 1.03 ± 0.065. The IRF reporter in assay [2] (agonist: 3'3'-cGAMP 10 ug/mL) amounted to 1.01 ± 0.21; in assay [2] (agonist: LPS 0.1 ug/mL), 1.03 ± 0.059; in assay [2] (agonist: MPLA […]), 1.03 ± 0.15. In addition, the viability score in assay [3] was 1.01 (active).
Take `COc1ccc(-c2noc(-c3ccc(=O)n(Cc4ncc(C)c(OC)c4C)c3)n2)cc1F`: the NF-kB reporter in assay [1] (setting [4]) came out at 0.91 ± 0.058; in assay [1] (agonist: LPS 0.1 ug/mL), 0.944 ± 0.083; in assay [1] (agonist: MPLA […]), 1.06 ± 0.073. Moreover, the IRF reporter amounted to 0.961 ± 0.044 in assay [2] (agonist: 3'3'-cGAMP 10 ug/mL), 1.17 ± 0.24 in assay [2] (agonist: LPS 0.1 ug/mL) and 1.31 ± 0.51 in assay [2] (agonist: MPLA […]). In assay [3], the viability score was 0.956 (active).
For the compound `Cl.NC1=NCC2c3ccccc3Cc3ccccc3N12` (stereo unspecified), the NF-kB reporter in assay [1] (setting [4]) worked out at 1.03 ± 0.077; in assay [1] (agonist: LPS 0.1 ug/mL) it was 1.09 ± 0.056; in assay [1] (agonist: MPLA […]), 1.06 ± 0.077. In addition, the results for the IRF reporter in assay [2] (agonist: 3'3'-cGAMP 10 ug/mL), in assay [2] (agonist: LPS 0.1 ug/mL) and in assay [2] (agonist: MPLA […]) were 0.898 ± 0.068, 0.982 ± 0.051 and 0.822 ± 0.11, respectively. The viability score in assay [3] was 1 (active).
In the case of `COc1ccccc1N1CCN(CC(O)COc2cccc3ccccc23)CC1.Cl.Cl` (stereo unspecified), the results for the NF-kB reporter in assay [1] (setting [4]), in assay [1] (agonist: LPS 0.1 ug/mL) and in assay [1] (agonist: MPLA […]) were 0.595 ± 0.13, 0.696 ± 0.13 and 0.725 ± 0.048, respectively. Moreover, the IRF reporter in assay [2] (agonist: 3'3'-cGAMP 10 ug/mL) was 0.654 ± 0.03; in assay [2] (agonist: LPS 0.1 ug/mL) it was 1.17 ± 0.34; in assay [2] (agonist: MPLA […]) it was 1.17 ± 0.22. In assay [3], the viability score was 0.97 (active).
As for `CCN(CC)CCN1C(=O)C(O)=C(C(=O)c2ccc(Br)cc2)C1c1ccccc1F` (stereo unspecified), the NF-kB reporter amounted to 0.741 ± 0.061 in assay [1] (setting [4]), 0.884 ± 0.1 in assay [1] (agonist: LPS 0.1 ug/mL) and 0.985 ± 0.1 in assay [1] (agonist: MPLA […]). The IRF reporter in assay [2] (agonist: 3'3'-cGAMP 10 ug/mL) was 0.94 ± 0.045; in assay [2] (agonist: LPS 0.1 ug/mL), 1.14 ± 0.08; in assay [2] (agonist: MPLA […]) it was 1.2 ± 0.15. Also, the viability score in assay [3] is 1.01 (active).
`CC(=NNC(=O)CSc1nc2ccccc2n1Cc1ccccc1)c1ccc(Br)cc1`: the NF-kB reporter in assay [1] (setting [4]) was found to be 0.996 ± 0.12; in assay [1] (agonist: LPS 0.1 ug/mL), 0.996 ± 0.1; in assay [1] (agonist: MPLA […]), 1.04 ± 0.036. The IRF reporter turned out to be 0.942 ± 0.042 in assay [2] (agonist: 3'3'-cGAMP 10 ug/mL), 0.946 ± 0.16 in assay [2] (agonist: LPS 0.1 ug/mL) and 1.01 ± 0.29 in assay [2] (agonist: MPLA […]). Further, the viability score in assay [3] is 0.996 (active).
As to `CC(=O)Oc1c(C)cc2sc3ccccc3c(=O)c2c1C`, the NF-kB reporter in assay [1] (setting [4]) is 1.06 ± 0.18; in assay [1] (agonist: LPS 0.1 ug/mL) it was 0.87 ± 0.077; in assay [1] (agonist: MPLA […]), 0.927 ± 0.095. In addition, the IRF reporter in assay [2] (agonist: 3'3'-cGAMP 10 ug/mL) came out at 0.846 ± 0.032; in assay [2] (agonist: LPS 0.1 ug/mL) it was 1.25 ± 0.12; in assay [2] (agonist: MPLA […]) it was 1.2 ± 0.12. The viability score in assay [3] is 0.998 (active).
